# Assay outcomes: PubChem, National Center for Advancing Translational Sciences (NCATS)
# Most compounds without a hit are left out; they make up all but 12% or so of the library.
# G9a block = inhibitors of human histone lysine methyltransferase G9a; Q96KQ7; G9a H3K9 monomethylation, AlphaScreen, 2 h; Potency, µM (titrated, usually from 102 µM), for the others: top-dose activity, negative = inhibition, most hits filed as inhibitors; 350,000 compounds, 8.8% hits; also: potency is read from the fitted curve at half-maximal effect; % is scaled to controls: 0 for no effect and ±100 for the full control effect; nearly all actives have a fitted effect of over 75% in size
#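 Compounds were preincubated with 20 nM G9a for 15 min, after which biotinylated H3K9 peptide (500 nM) and SAM (20 uM) started a 2 h room-temperature reaction. Monomethylated product was quantified by antibody-based AlphaScreen chemiluminescence.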
# JMJD2A Tudor = blocks the human JMJD2A Tudor domain | O75164 | AlphaScreen JMJD2A-Tudor / H3K4me3 peptide binding | Potency, µM (doses to about 114 µM), inactives show at the highest dose activity change, negative = inhibition, usual class: inhibitors | 390,000 compounds, 4.4% hits; also: potency is read from the fitted curve at half-maximal effect; % is scaled to controls: 0 for no effect and ±100 for the full control effect; nearly all actives have a fitted effect of over 50% in size
# BAZ2B block = inhibitors of human BAZ2B bromodomain | AlphaScreen BAZ2B-H3K14Ac peptide displacement | Potency, µM (series often up to 114 µM), inactives show top-dose activity change, negative = inhibition, usual class: inhibitors | Q9UIF8 | 360,000 compounds, 4.4% hits; also: potency is read from the fitted curve at half-maximal effect; % is scaled to controls: 0 for no effect and ±100 for the full control effect; nearly all actives have a fitted effect of over 60% in size
#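 Inhibition is scored as reduced AlphaScreen emission. The BAZ2B/b-H3(5-23)K14Ac complex (50 nM each) in PBS pH 7.4, 0.01% Tween-20 meets compound (up to 110 uM) for 30 min at RT before bead addition.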
# PLK1 PBD block = inhibitors of human PLK1 polo-box domain binding. Plk1 PBD binding of FITC phosphopeptide, fluorescence polarization. Potency, µM, inactives show max response, negative = inhibition, hits mostly inhibitors. 360,000 compounds, 2.8% hits; also: potency is read from the fitted curve at half-maximal effect; series mostly up to about 57 µM; % is scaled to controls: 0 for no effect and ±100 for the full control effect; nearly all actives have a fitted effect of over 65% in size
# Target sequence (P53350 whole entry, looked up, the tested form may be a part): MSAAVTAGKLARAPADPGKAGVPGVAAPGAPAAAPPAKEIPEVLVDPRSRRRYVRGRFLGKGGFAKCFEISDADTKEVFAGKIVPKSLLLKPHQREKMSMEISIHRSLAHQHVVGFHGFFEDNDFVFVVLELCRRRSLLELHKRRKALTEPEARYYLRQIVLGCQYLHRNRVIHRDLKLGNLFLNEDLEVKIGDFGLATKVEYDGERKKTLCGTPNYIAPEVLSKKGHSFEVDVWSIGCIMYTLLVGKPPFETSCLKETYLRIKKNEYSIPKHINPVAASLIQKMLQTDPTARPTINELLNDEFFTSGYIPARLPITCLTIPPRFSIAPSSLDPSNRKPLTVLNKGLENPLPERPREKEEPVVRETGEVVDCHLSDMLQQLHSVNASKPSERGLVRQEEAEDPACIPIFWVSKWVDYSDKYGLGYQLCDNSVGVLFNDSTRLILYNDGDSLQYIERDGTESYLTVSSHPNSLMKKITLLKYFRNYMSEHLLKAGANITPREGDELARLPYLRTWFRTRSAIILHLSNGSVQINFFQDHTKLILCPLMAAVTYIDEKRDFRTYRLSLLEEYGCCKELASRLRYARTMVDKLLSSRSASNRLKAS
# HP1b chromo inh = HP1-beta chromodomain-methylated histone interaction inhibition; P83916; AID 540317; AlphaScreen HP1-beta / biotin-H3K9me3 peptide binding; 390,000 compounds, 0.56% hits; Potency, µM (top dose mostly 114 µM), without a hit: at the top dose activity change, negative = inhibition, actives largely listed as inhibitors; also: potency is read from the fitted curve at half-maximal effect; nearly all actives have a fitted effect of over 70% in size
# Target sequence (P83916 whole entry, looked up): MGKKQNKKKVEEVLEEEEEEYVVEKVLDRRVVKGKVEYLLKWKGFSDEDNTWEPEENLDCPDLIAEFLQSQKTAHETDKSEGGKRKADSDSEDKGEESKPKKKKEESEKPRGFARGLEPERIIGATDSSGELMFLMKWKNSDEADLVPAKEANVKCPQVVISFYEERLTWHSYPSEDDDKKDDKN
#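 Compound inhibition of the preformed complex between 50 nM HP1-beta and 50 nM biotinylated H3K9me3 peptide was read by AlphaScreen. Buffer was PBS pH 7.4 with 0.01% Tween-20. Incubations ran 30 min at room temperature, with 10 ug/mL donor/acceptor beads.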
# PI5P4K alpha inh = blocks human PI5P4K alpha kinase activity. PI5P4Kalpha enzyme, ADP-Glo luminescence, 60 min; stronger effect = lower value. max response, %. 330,000 compounds, 1.2% hits. AID 652105; active = max response of -50% or lower; inconclusive = between -30% and -50%; inactive = -30% or higher; also: value at the top dose of about 77 µM; % is scaled to controls: 0 for no effect and ±100 for the full control effect
#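 Enzyme plus substrate dispensed, test compounds pinned in, then ATP (5 microM final) added. After 60 min at RT, ADP-Glo reagent 1 for 45 min and reagent 2 for 30 min preceded luminescence imaging.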
# An asterisk follows results filed as active; ? = inconclusive; nt = no result given; ! = not active in a repeat; [ ] = remark or other dose. Unless noted, calls follow the shape of the dose curve; as a rule, active = well fitted curve in the direction sought with a large enough effect; inconclusive = small, poorly fitted or top-dose-only effect, or another doubt; inactive = no such curve, though single readings can be large; an effect the other way counts as inactive or inconclusive.
SMILES,G9a block,JMJD2A Tudor,BAZ2B block,PLK1 PBD block,HP1b chromo inh,PI5P4K alpha inh
CC(C)[C@@H](N)C(=O)N/N=C/c1ccc2nccnc2c1,5.62µM*,-6.5%,?,5.0%,33.1%,-3.9
COc1ccc(NCc2cc3cc4c(cc3n(CC(=O)Nc3cc(C)ccc3C)c2=O)OCCO4)cc1,-24.7%[59 µM],-7.6%,-17.3%,nt,33.3%,nt
CCOC(=O)C1C(=O)C(C(C)=O)C(=O)CC1CC(C)SCC (stereo unspecified),?,89.1µM*,-8.8%,-4.8%,-1.6%,nt
Cc1occc1C(=O)N1CCN(C(c2ccccc2)c2ccccc2)CC1,39.8µM*,?,?,-11.2%,2.7%,-5.3
COc1cc(NC(=S)Nc2cccnc2)cc(OC)c1OC,50.1µM*,-22.7%,-4.9%,-7.3%,23.0%,nt
CCOC(=O)N1CCC(NC(=O)C2CCN(C(=O)c3cc4oc(C)cc4n3Cc3c(F)cccc3Cl)CC2)CC1,35.5µM*,?,?,-9.9%,-8.2%,0.3
CC(Cc1nnc(N)s1)c1ccccc1 (stereo unspecified),31.6µM*,-10.7%,10.9%,?,-14.9%,-5.3
CN(c1ccc(O)cc1)S(=O)(=O)c1ccc2ccccc2c1,-13.9%,-24.7%,-12.9%,-12.0%,-3.0%,-7.5
COc1ccc(-c2nnc3n2N=C(c2cc(OC)ccc2OC)CS3)c(OC)c1,nt,-9.0%,nt,nt,nt,nt
Cc1cc(/C=N/n2c(COc3ccccc3)nc3ccccc3c2=O)c(O)c([N+](=O)[O-])c1,-21.1%[59 µM],12.6µM*,4.47µM*,?,?,-50.7*
CCC(C)C(NC(=O)c1ccccc1NC(=O)c1ccco1)C(=O)O (stereo unspecified),?,-18.5%,-1.4%,-4.9%,26.5%,nt
CCOc1ccc(Cl)cc1-c1cc(C(=O)NCCOC)[nH]n1,nt,nt,nt,-3.1%,nt,-0.4
COc1ccc(OCC(=O)Nc2ccc(S(=O)(=O)N3CCN(C)CC3)cc2)cc1,-32.3%,-11.7%,-21.8%,-7.1%,25.4%,1.5
COc1ccc(NC(=O)c2cc(-c3sc(NC(=O)c4ccccc4)nc3C)n(Cc3ccccc3)n2)cc1,nt,nt,nt,-4.1%,nt,-2.6
CCC(Sc1ncnc2sc(C)c(C)c12)C(=O)OC (stereo unspecified),2µM*,-19.7%,?,-26.0%,64.7%,-18.8
CC1C(=O)Nc2ccc(S(=O)(=O)NCc3ccc(N(C)C)cc3)cc2NC1=O (stereo unspecified),-25.3%[59 µM],-9.9%,-13.5%,nt,41.2%,nt
CCCN1C(=O)C2(c3ccccc31)c1c(oc3ccc(F)cc3c1=O)C(=O)N2CCCOC(C)C (stereo unspecified),-34.6%[59 µM],-13.2%,-0.6%,nt,22.9%,nt
COc1cccc(CN2CC(C(=O)NCCOc3ccccc3)CCC2=O)c1 (stereo unspecified),17.0%,-2.8%,-3.7%,3.1%,18.2%,8.0
CCNC(=O)CCS(=O)(=O)c1ccc2ccccc2c1,7.08µM*,-3.0%,-3.7%,-26.2%,19.0%,nt
CCN1CCN(Cc2ccc(NC(=O)c3cc(NC(=O)c4cncc(-c5cccs5)c4)cc(OC)c3)cc2C(F)(F)F)CC1,50.1µM*,44.7µM*,35.5µM*,3.1%,?,-67.2*!
COc1cc(-c2cnc3c(NC=O)cc(-c4cccc(NC(C)=O)c4)cn23)cc(OC)c1OC,nt,nt,nt,-13.7%,nt,-60.5*
CCN(CC)c1ccc(NC(=O)C2=CCN(S(=O)(=O)c3ccc(F)cc3)CC2)c(C)c1,11.2µM*,?,?,-10.6%,-6.6%,1.6
CCSc1ccccc1C(=O)N1CCN(Cc2ccc3c(c2)OCO3)CC1,7.94µM*,-28.5%,4.6%,-21.6%,5.1%,nt
O=C(O)[C@@H]1C[C@H](C(=O)O)N1,11.9µM*!,4.1%,nt,nt,16.9%,nt
O=C(O)c1ccc(/C=C2\SC(=S)N(NC(=O)c3ccccc3[N+](=O)[O-])C2=O)cc1,?,-19.1%,-3.0%,-11.0%,16.2%,?
SMILES,G9a block,JMJD2A Tudor,BAZ2B block,PLK1 PBD block,HP1b chromo inh,PI5P4K alpha inh
CCOC(=O)c1c(-c2ccccc2)csc1NC(=O)c1cc(-c2ccc(Br)cc2)on1,6.31µM*,-6.1%,-26.7%,nt,?,nt
OC(CCc1cccc(Cl)c1)c1cccs1 (stereo unspecified),58.7%,4.0%,29.1%,21.2µM*,34.7%,-3.3
Cc1c(N=C2NN=C(c3ccc(Cl)cc3)CS2)c(=O)n(-c2ccccc2)n1C,10µM*,-30.2%,-26.5%,?,1.0%,?
COc1ccc(C(=O)Nc2ccccc2C(=O)NC(C)C)cc1OC,5.6%[59 µM],50.1µM*,-0.4%,26.7µM*,3.5%,-18.0
CCOC(=O)C1=C(COC(=O)[C@@H]2CCCN2S(=O)(=O)c2ccc(C)cc2)NC(=O)NC1C (stereo partly specified),-6.8%,-6.9%,-29.5%,0.4%,23.7%,-4.1
Cc1ccnc(SCC(=O)N2CCc3ccccc32)n1,17.8%,-3.5%,-8.6%,0.2%,25.0%,3.1
COc1ccc(C2NC(=O)NC(C)=C2C(C)=O)cc1 (stereo unspecified),12.6µM*,-16.2%,2.6%,3.9%,18.3%,?
COc1cc(OC)cc(C(=O)NC(=S)NCc2ccco2)c1,44.7µM*,-33.6%,-7.4%,-5.6%,-0.2%,nt
COc1cc(Nc2nc3ccccc3nc2NS(=O)(=O)c2ccc([N+](=O)[O-])cc2)cc(OC)c1OC,nt,?,7.94µM*,-11.7%,-25.1%,0.1
O=C(CNC(=O)c1ccccc1Cl)OCc1cc(=O)n2nc(C3CC3)sc2n1,8.9%[59 µM],-1.3%,-16.7%,nt,51.4%,nt
Nc1nc(-c2ccc(Br)s2)c(Br)s1,?,?,39.8µM*,?,-29.1%,19.2
O=C(NC1(C(F)(F)F)NC(=O)N(Cc2ccccc2)C1=O)c1cccnc1 (stereo unspecified),6.8%,-2.5%,?,1.9%,25.5%,6.9
COc1cc(S(=O)(=O)N(Cc2ccccc2)CC2CCCO2)ccc1-n1cnnn1 (stereo unspecified),0.3%,-5.5%,-13.6%,-10.6%,7.1%,-3.6
O=C(COc1ccc(F)cc1Cl)Nc1ccc(N2CCOCC2)cc1N1CCOCC1,35.5µM*,-28.3%,-10.3%,-9.6%,-3.7%,10.0
CCC(OC(=O)c1ccco1)C(=O)NC1CCCC1 (stereo unspecified),8.9%,-17.2%,9.5%,-1.2%,-2.7%,4.2
Cc1c(N=C2NN=C(c3c[nH]c4ccccc34)CS2)c(=O)n(-c2ccccc2)n1C,44.7µM*,?,-27.7%,?,22.1%,?
O=S(=O)(NCCc1csc2nc(-c3ccccc3)nn12)c1cc(F)ccc1F,-3.3%[59 µM],6.5%,3.9%,nt,28.8%,nt
COc1cc(-c2noc(-c3ccc(NCCc4ccccc4)c([N+](=O)[O-])c3)n2)cc(OC)c1OC,-44.3%[59 µM],0.7%,-0.5%,nt,46.7%,nt
Cc1ccc(CNC(=O)c2ccc(S(=O)(=O)N3CCCCCC3)cc2)cc1,nt,nt,nt,1.9%,nt,2.1
